Columns and labels:
Assay in all cases: pooled miR-30 sensor sort-seq; sequence = guide strand
Details in all cases: shRNA
C9orf72 = biological target: C9orf72
C9orf37 = biological target: C9orf37
CA4 = biological target: CA4
C9orf93 = biological target: C9orf93
CA8 = biological target: CA8
CADM4 = biological target: CADM4
CAPRIN1 = biological target: CAPRIN1
CASP8 = biological target: CASP8
CASK = biological target: CASK
CAPNS2 = biological target: CAPNS2
CBWD1 = biological target: CBWD1
CCDC102B = biological target: CCDC102B
CCDC56 = biological target: CCDC56
CD180 = biological target: CD180
CD320 = biological target: CD320
CDC23 = biological target: CDC23

## TACATCTATAGCACCACTCTCT
C9orf72
  sensor-assay potency score (higher = more potent): -0.415

## TCTGTGGAACAGCATTTCTCAA
C9orf37
  sensor-assay potency score (higher = more potent): -1.65

## TTTTTTGTCCACCTTTGCCTTG
CA4
  sensor-assay potency score (higher = more potent): -1.1

## TTTCACTAGAGTGTCTCTGTGT
C9orf72
  sensor-assay potency score (higher = more potent): 0.565

## TCACTGTCTGTTCCTTGTCGTA
CA4
  sensor-assay potency score (higher = more potent): -1.4

## TACCTTATCTATAAAATGCACA
C9orf37
  sensor-assay potency score (higher = more potent): -0.634

## TATATTGTAAACATAGGTCTGT
C9orf72
  sensor-assay potency score (higher = more potent): 0.698

## TCGTAGTACAGCTTCTGAGAGA
CA4
  sensor-assay potency score (higher = more potent): -0.918

## TTGCACAGCAGTATCTTGCTCC
C9orf93
  sensor-assay potency score (higher = more potent): 0.17

## TACAGTAATTCTACACACCAAA
C9orf72
  sensor-assay potency score (higher = more potent): -0.818

## TATCTATAAAATGCACAGGACC
C9orf37
  sensor-assay potency score (higher = more potent): -1.69

## TTCCTTTCTAGCAACAGCTAGG
C9orf93
  sensor-assay potency score (higher = more potent): -0.694

## TTTGTCAGTTACCTTATCTATA
C9orf37
  sensor-assay potency score (higher = more potent): -0.888

## TTATTTTGGACAGTCCACGTTT
CA4
  sensor-assay potency score (higher = more potent): -0.237

## TAATCTATCAACACACACTCTA
C9orf72
  sensor-assay potency score (higher = more potent): 0.268

## TTCTCCTTTAGGGCGAAGGGGT
C9orf37
  sensor-assay potency score (higher = more potent): -1.42

## ATGGTGGTGAAGAAGGCTCTGG
C9orf37
  sensor-assay potency score (higher = more potent): -0.917

## TAAATCAAGGTCTATCTTCAGG
C9orf72
  sensor-assay potency score (higher = more potent): -0.851

## TTACAGGAATCACTTCTCCAGT
C9orf72
  sensor-assay potency score (higher = more potent): -1.29

## TTAATTGTACTGTTAACTCTTC
C9orf93
  sensor-assay potency score (higher = more potent): -0.0565

## TATGCATCCATATTCTTCCTTT
C9orf72
  sensor-assay potency score (higher = more potent): -0.33

## TCCAGTTCTCCTTTAGGGCGAA
C9orf37
  sensor-assay potency score (higher = more potent): -0.959

## TTATCTATAAAATGCACAGGAC
C9orf37
  sensor-assay potency score (higher = more potent): -1.03

## TTAACTCTTTATTAACATCAGC
C9orf93
  sensor-assay potency score (higher = more potent): -1.03

## TAAAATAAACAAAACACCCTAA
C9orf72
  sensor-assay potency score (higher = more potent): 0.0855

## TTGGTTGTTATTTCTAACTTTT
C9orf93
  sensor-assay potency score (higher = more potent): -0.955

## TTTAGTGTGAGAGTCTATCTTC
C9orf93
  sensor-assay potency score (higher = more potent): 0.39

## TTCTCATCGCAGGTCGGTGTGG
CA4
  sensor-assay potency score (higher = more potent): -1.28

## TCAAATTCCAGTTCTCCTTTAG
C9orf37
  sensor-assay potency score (higher = more potent): -1.07

## TTTGGTAAAGGTGTCTTCCTGA
C9orf93
  sensor-assay potency score (higher = more potent): 0.821

## TATTTCTTCAGGAACACTGTGT
C9orf72
  sensor-assay potency score (higher = more potent): 0.74

## TTTGCTTCTGCAACGATGCTGT
C9orf93
  sensor-assay potency score (higher = more potent): 0.756

## TATCTGAACAAACAGAGCAATG
CA8
  sensor-assay potency score (higher = more potent): -1.69

## AATTCTTCTATCTGTAGCTGGG
CA8
  sensor-assay potency score (higher = more potent): -0.112

## AAGCTGGAAACGCTCATCCTTC
CADM4
  sensor-assay potency score (higher = more potent): -1.15

## TTTGCTGGTTCCTTGCAGCTGG
CADM4
  sensor-assay potency score (higher = more potent): 0.149

## TTTACATTGATTCCACTGCTAT
CAPRIN1
  sensor-assay potency score (higher = more potent): -0.568

## ATCTGATAGAGCATGACCCTGT
CASP8
  sensor-assay potency score (higher = more potent): -0.509

## TATTGTTTTCTGAATATCTTGA
CAPRIN1
  sensor-assay potency score (higher = more potent): 0.459

## TTGACTGAAAAACACGCTCAAC
CAPRIN1
  sensor-assay potency score (higher = more potent): -1.28

## TAGATAATAACTCTTCTGGTAA
CAPRIN1
  sensor-assay potency score (higher = more potent): -0.812

## TTTCTGCTGAAGTCCATCTTTT
CASP8
  sensor-assay potency score (higher = more potent): -1.01

## AATATCTTGACTTAGTGCCATG
CAPRIN1
  sensor-assay potency score (higher = more potent): -1.68

## TTCATAGTCGTTGATTATCTTC
CASP8
  sensor-assay potency score (higher = more potent): -0.794

## TTACATAGATCTGTCGTCCTTT
CASK
  sensor-assay potency score (higher = more potent): 0.751

## TTTTGCAAAATTGTGATTGTTG
CASP8
  sensor-assay potency score (higher = more potent): 0.0045

## TTAGTGTGAAAGTAGGCTGAGG
CASP8
  sensor-assay potency score (higher = more potent): -0.589

## TTGTGCTCTTACATAGATCTGT
CASK
  sensor-assay potency score (higher = more potent): 0.417

## TTTCTTGTCATCCTTGTTGCTT
CASP8
  sensor-assay potency score (higher = more potent): -0.189

## TAAAGCATTCCATCTGAGCTAT
CASK
  sensor-assay potency score (higher = more potent): -0.371

## TTCTTGTCATCCTTGTTGCTTA
CASP8
  sensor-assay potency score (higher = more potent): -0.496

## TTACTTTCAATAACCACCCTGG
CASP8
  sensor-assay potency score (higher = more potent): 0.486

## TTCTTCTGAAATCTGATAGAGC
CASP8
  sensor-assay potency score (higher = more potent): -0.601

## TTTCTTGTCGATCACCCCGAGA
CAPRIN1
  sensor-assay potency score (higher = more potent): -1.14

## TAAACTTTGTCCAAAGTCTGTG
CASP8
  sensor-assay potency score (higher = more potent): -0.0888

## TAGTAGTGTGTGAAGATGCTGA
CASK
  sensor-assay potency score (higher = more potent): 0.139

## ATTTGTGACTTGACACAGCGGC
CASK
  sensor-assay potency score (higher = more potent): 0.473

## TAAGATGTCAGACTCCTTCTGC
CASK
  sensor-assay potency score (higher = more potent): 0.313

## TATTAATAGATGATCGACCCTC
CASP8
  sensor-assay potency score (higher = more potent): -0.244

## TAAAATACGCTTTAGTTCCTTT
CASK
  sensor-assay potency score (higher = more potent): -0.108

## TTTACTTTCAATAACCACCCTG
CASP8
  sensor-assay potency score (higher = more potent): 0.433

## TTTCTCTGTTGATACATCGTCG
CASK
  sensor-assay potency score (higher = more potent): -0.203

## TTGAGGTGATGATAAATCCATT
CASP8
  sensor-assay potency score (higher = more potent): -0.92

## TTCATGTGCCACTACGTCGTGA
CASK
  sensor-assay potency score (higher = more potent): -0.762

## TTACATACTCTGTTGATTCAAC
CAPRIN1
  sensor-assay potency score (higher = more potent): 0.0551

## TTCTGAAATCTGATAGAGCATG
CASP8
  sensor-assay potency score (higher = more potent): -1.4

## TACAGGAACTTGATTAGGCTGA
CAPRIN1
  sensor-assay potency score (higher = more potent): 0.0825

## ATAGTCGTTGATTATCTTCAGC
CASP8
  sensor-assay potency score (higher = more potent): -0.538

## TTTTGAAACTGTACCAGCCGAA
CASK
  sensor-assay potency score (higher = more potent): -0.413

## TATATGTCTCCAATAACTCTAC
CASK
  sensor-assay potency score (higher = more potent): -0.605

## TTGATAGCCAGAGTAATCCCGG
CAPRIN1
  sensor-assay potency score (higher = more potent): -0.0464

## TACATCGTCGTACAACACTGAA
CASK
  sensor-assay potency score (higher = more potent): -1.22

## TCTATCTCTATCCAGAGACTTG
CAPNS2
  sensor-assay potency score (higher = more potent): -1.33

## TAACATATTATGGTACACTGGC
CAPRIN1
  sensor-assay potency score (higher = more potent): 0.119

## TTTCTGAATATCTTGACTTAGT
CAPRIN1
  sensor-assay potency score (higher = more potent): -0.78

## TACTGTGCAGTCATCGTGGGGC
CASP8
  sensor-assay potency score (higher = more potent): 0.503

## TTGTCTAGTAGCTTCATTGATA
CBWD1
  sensor-assay potency score (higher = more potent): -0.639

## TAACATTAGCTTCTAATGCCTC
CCDC102B
  sensor-assay potency score (higher = more potent): -0.718

## TTGCCAGAGCTCGGGCTCGGGC
CCDC56
  sensor-assay potency score (higher = more potent): -1.79

## TCGGGTGTCAGCTTCTCCCGAG
CCDC56
  sensor-assay potency score (higher = more potent): -0.206

## TTGAGTTGCAGACTGCAGCAGT
CD180
  sensor-assay potency score (higher = more potent): 0.0591

## TTGCACTGAGCACCGCAGCAGC
CD320
  sensor-assay potency score (higher = more potent): -1.06

## TCCACAGCCGAGCTCGTCGCTG
CD320
  sensor-assay potency score (higher = more potent): -1.78

## TAGTTGATTGAGTTTCTCGTAA
CDC23
  sensor-assay potency score (higher = more potent): -0.361

Reference: the OligoGym collection
